Assay outcomes from PubChem BioAssay.
GALK inh: qHTS Assay for Inhibitors of Human Galactokinase (GALK) | P51570 | Purified GALK, Kinase-Glo residual ATP luminescence | Potency, µM (titrated, usually from 57.5 µM), without a hit: at the highest dose activity change, negative = inhibition, hits mostly inhibitors | 270,000 tested, 0.007% active | AID 1868, 2009; note: % is set by controls: 0 for no effect and ±100 for the full control effect
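Compounds were pin-transferred into ATP buffer (35 uM final), then GALK plus galactose (5 nM, 100 uM final) was added. After 1 h at room temperature, Kinase-Glo Plus was added and luminescence read after 10 min.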
Nrf2 block: Nrf2 qHTS screen for inhibitors; A549 ARE-Fluc reporter, luciferase luminescence, 18-24 h; Potency, µM (highest dose often 46 µM), for inactives: top-dose activity change, negative = inhibition, hits mostly inhibitors; 360,000 tested, 2.1% active; note: % is set by controls: 0 for no effect and ±100 for the full control effect; nearly all actives have a fitted effect of over 60% in size
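In this cell-based qHTS, ARE-driven firefly luciferase in A549 cells reports Nrf2 activity; the luminescent signal after BugLite lysis is the measured value, with a prior CellTiter-Fluor read for cell health.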
A549 tox: Nrf2 qHTS screen for inhibitors: counterscreen for cytotoxicity; 390,000 tested, 0.16% active; A549 ARE-Fluc cells, CellTiter-Fluor viability, 18-24 h; AID 504648, 2011; Potency, µM (top dose mostly 46 µM), for inactives: top-dose activity change, negative = cytotoxicity, hits mostly inhibitors; note: % is set by controls: 0 for no effect and ±100 for the full control effect
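A549 ARE_Fluc cells in 5% FBS OPTI-MEM were exposed to compounds in concentration-response for 18-24 h at 37 deg C. Viability was read by CellTiter-Fluor fluorescence (Ex 405/Em 525) after 30 min, before the luciferase read.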
Nrf2 activator: qHTS of Nrf2 Activators; AREc32 ARE-luciferase reporter (MCF7-derived line), luminescence, 24 h; Potency, µM (highest dose often 46.1 µM), for the others: at the highest dose activation, hits mostly activators; 410,000 tested, 0.31% active; note: % of control where 0% means no effect; nearly all actives have a fitted effect of over 65% in size
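Luminescent ARE reporter assay in AREc32_Fluc cells: overnight plating at 37 deg C, 24 hr compound incubation, Steady-Glo added, 30 min RT before reading.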
TrxR1 substrate: qHTS Assay for Substrates of Mammalian Selenoprotein Thioredoxin Reductase 1 (TrxR1): qHTS; Thioredoxin reductase 1, cytoplasmic (Rattus norvegicus), O89049; purified TrxR1 substrate turnover, NADPH consumption readout; Potency, µM (top dose mostly 114 µM), for inactives: at the highest dose activity change, negative = substrate turnover; 390,000 tested, 0.01% active; AID 588456, 2011; note: % is set by controls: 0 for no effect and ±100 for the full control effect; nearly all actives have a fitted effect of over 50% in size
Target sequence (O89049 whole entry, looked up): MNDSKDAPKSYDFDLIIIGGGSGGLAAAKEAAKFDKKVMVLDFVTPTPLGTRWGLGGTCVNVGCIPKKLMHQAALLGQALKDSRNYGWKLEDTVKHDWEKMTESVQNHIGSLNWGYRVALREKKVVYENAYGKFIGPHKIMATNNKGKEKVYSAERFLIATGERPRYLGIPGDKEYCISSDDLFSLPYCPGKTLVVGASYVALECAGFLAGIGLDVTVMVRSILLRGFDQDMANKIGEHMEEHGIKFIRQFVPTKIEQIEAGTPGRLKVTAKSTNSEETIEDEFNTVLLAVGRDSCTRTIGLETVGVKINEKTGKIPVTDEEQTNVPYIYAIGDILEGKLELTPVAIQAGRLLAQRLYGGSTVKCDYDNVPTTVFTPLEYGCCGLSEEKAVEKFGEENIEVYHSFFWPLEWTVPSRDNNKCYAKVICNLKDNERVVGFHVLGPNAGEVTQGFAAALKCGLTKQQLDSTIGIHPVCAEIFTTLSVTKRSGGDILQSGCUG
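Rat TrxR1, dispensed at 90 nM, was prereduced with 400 uM NADPH (final) for 5 min at ~22 deg C, then incubated with compound 15 min before 400 uM selenite. A first-read NADPH fluorescence drop versus no-compound background flagged substrates.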
rTrxR1 inhibitor: qHTS Assay for Inhibitors of Mammalian Selenoprotein Thioredoxin Reductase 1 (TrxR1): qHTS; Thioredoxin reductase 1, cytoplasmic (Rattus norvegicus), O89049; 390,000 tested, 1% active; recombinant rTrxR1, NADPH fluorescence consumption, selenite substrate; Potency, µM (series often up to 114 µM), without a hit: at the highest dose activity change, negative = inhibition, usual class: inhibitors; note: % is set by controls: 0 for no effect and ±100 for the full control effect; nearly all actives have a fitted effect of over 65% in size
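Rat TrxR1 (90 nM in the dispensed reagent) was pre-reduced with 400 uM NADPH for 5 min at room temperature, then incubated with compound for 15 min. After 400 uM selenite was added, NADPH fluorescence (Ex 340/Em 450 nm) was followed for 8 min.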
* marks the source's active call; other numbers are inactive results; [ ] = dose if it differs, or a comment. An excerpt weighted towards active compounds, which were near 3% of everything screened. Calls come from the whole dose curve; as a rule, active = well fitted curve in the direction sought with a large enough effect; inconclusive = small, poorly fitted or top-dose-only effect, or another doubt; inactive = no such curve, though single readings can be large; an effect the other way counts as inactive or inconclusive. Potency is the fitted concentration of half-maximal effect.

Results for CC(C)(C)c1ccc(C(=O)NCCCNC(=O)c2cccnc2)cc1 ?
GALK inh: 2%; Nrf2 block: 8.2µM*; A549 tox: -3%; Nrf2 activator: -1%; TrxR1 substrate: 8%; rTrxR1 inhibitor: 15%

How did COc1ccc(C(=O)Nc2ccc(-c3cc(C(F)(F)F)nn3-c3ccccc3)cc2)cc1OC do in these assays?
A549 tox: -6%; Nrf2 activator: 5%; TrxR1 substrate: -4%[57.1 µM]; rTrxR1 inhibitor: 24%[57.1 µM]

What do the screens show for `COc1ccc(OC)c(CCNC(=O)C(=O)Nc2ccc3nc4n(c(=O)c3c2)CCCCC4)c1`?
Nrf2 block: 21µM*; A549 tox: -3%; Nrf2 activator: -1%; TrxR1 substrate: -4%; rTrxR1 inhibitor: 4%

Results for CC(=O)OCC(=O)[C@@]1(O)CC[C@H]2[C@@H]3CCC4=CC(=O)C=C[C@]4(C)[C@@]3(F)[C@@H](O)C[C@@]21C ?
Nrf2 block: 0.029µM*; A549 tox: -5%; Nrf2 activator: -1%; TrxR1 substrate: 7%; rTrxR1 inhibitor: 23%

Results for COc1ccc(OC)c(NC(=O)c2cccn2-c2nnc(N3CCCCC3)s2)c1 ?
Nrf2 block: inconclusive; A549 tox: 16%; Nrf2 activator: 11%; TrxR1 substrate: 3%[57.1 µM]; rTrxR1 inhibitor: 22%[57.1 µM]

Results for O=C(Cc1ccccc1)Nc1sc2c(c1C(=O)Nc1ccccc1)CCCCC2 ?
Nrf2 block: 8%; A549 tox: 5%; Nrf2 activator: 7%; TrxR1 substrate: -4%; rTrxR1 inhibitor: 40µM*

Results for COc1cc(C=c2c3ccccc3n3c2cc(-c2ccccc2)[n+]3C)cc(OC)c1OC ?
Nrf2 block: 16µM*; A549 tox: inconclusive; Nrf2 activator: 15%; TrxR1 substrate: -10%; rTrxR1 inhibitor: 50µM*

Results for Cc1ccc(C(=O)Oc2oc(-c3ccco3)nc2C=Nc2ccc(Cl)cc2)cc1 ?
GALK inh: -5%; Nrf2 block: inconclusive; A549 tox: 1%; Nrf2 activator: 4%; TrxR1 substrate: -2%; rTrxR1 inhibitor: 1.8µM*

Results for CC(=O)c1ccc(OC(=O)c2c(-c3ccccc3Cl)noc2C)cc1 ?
Nrf2 block: -7%; A549 tox: 10%; Nrf2 activator: 15%; TrxR1 substrate: -1%; rTrxR1 inhibitor: 16%

What do the screens show for `CC(=O)c1ccc(NC(=O)Cn2cc(S(=O)(=O)Cc3cccc(Cl)c3)c3ccccc32)cc1`?
Nrf2 block: inconclusive; A549 tox: -3%; Nrf2 activator: 0%; TrxR1 substrate: -7%; rTrxR1 inhibitor: 1%

What do the screens show for `O=C(CCN1CCOCC1)c1ccc(Cl)cc1`?
GALK inh: -1%; Nrf2 block: 12%; A549 tox: 1%; Nrf2 activator: inconclusive; TrxR1 substrate: -4%[57.1 µM]; rTrxR1 inhibitor: inconclusive

How did Cc1c(P(=S)(c2ccccc2)c2ccccc2)c2ccccc2n1CCCc1ccccc1 do in these assays?
Nrf2 block: 5%; A549 tox: 4%
